From PubChem BioAssay AID1159580 (chemical genetic matrix, 2015)
Among all 5,500 compounds or so, about 2,000 (36%) were called active. About 18% were inconclusive and are not listed. Cut-off read from the data, not from the text of the source: active = normalized growth mostly below about 0.91 (no sharp cut-off); inconclusive = no clear call, values can overlap the other calls; inactive = mostly above about 0.92. The list shows a part of the results.

Assay: chemical genetic growth profiling, strain panel (AID 1159580);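 note: tested at 20 µM; growth read once vehicle control cultures reached saturation at 30 °C; 1 = growth at the plate median or of vehicle wells; lower values mean less growth of the strain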
Conditions: growth OD
[1] = S. cerevisiae deletion strains, locus YAL013W, strain DEP1, hits give low values
[2] = S. cerevisiae deletion strains, locus YBR229C, strain ROT2, hits give low values
[3] = S. cerevisiae deletion strains, locus YDL101C, strain DUN1, hits give low values
[4] = S. cerevisiae deletion strains, locus YDL134C, strain PPH21, hits give low values
[5] = S. cerevisiae deletion strains, locus YDR150W, strain NUM1, hits give low values
[6] = S. cerevisiae deletion strains, locus YEL061C, strain CIN8, hits give low values
[7] = S. cerevisiae deletion strains, locus YGR078C, strain PAC10, hits give low values
[8] = S. cerevisiae deletion strains, locus YHR030C, strain SLT2, hits give low values
[9] = S. cerevisiae deletion strains, locus YHR087W, strain rtc3, hits give low values
[10] = S. cerevisiae deletion strains, locus YJL187C, strain SWE1, hits give low values
[11] = S. cerevisiae deletion strains, locus YJR043C, strain POL32, hits give low values
[12] = S. cerevisiae deletion strains, locus YJR075W, strain HOC1, hits give low values
[13] = S. cerevisiae deletion strains, locus YKL190W, strain CNB1, hits give low values
[14] = S. cerevisiae deletion strains, locus YLR039C, strain RIC1, hits give low values
[15] = S. cerevisiae deletion strains, locus YLR058C, strain SHM2 (second series), hits give low values
[16] = S. cerevisiae deletion strains, locus YLR085C, strain ARP6, hits give low values
[17] = S. cerevisiae deletion strains, locus YLR262C, strain YPT6, hits give low values
[18] = S. cerevisiae deletion strains, locus YML094W, strain GIM5, hits give low values
[19] = S. cerevisiae deletion strains, locus YMR219W, strain ESC1, hits give low values
[20] = S. cerevisiae deletion strains, locus YMR263W, strain SAP30, hits give low values
[21] = S. cerevisiae deletion strains, locus YNL153C, strain GIM3, hits give low values
[22] = S. cerevisiae deletion strains, locus YNL298W, strain CLA4 (second series), hits give low values
[23] = S. cerevisiae deletion strains, locus YNL322C, strain KRE1, hits give low values
[24] = S. cerevisiae deletion strains, locus YNR030W, strain Alg12, hits give low values
[25] = S. cerevisiae deletion strains, locus YPL055C, strain LGE1, hits give low values
[26] = S. cerevisiae deletion strains, locus YPL241C, strain CIN2, hits give low values
[27] = S. cerevisiae deletion strains, locus YPR135W, strain CTF4, hits give low values
[28] = S. cerevisiae strains, strain wild type, hits give low values

Measured: normalized growth

COC(=O)c1ccc(-c2ccccc2F)cc1
inactive: [1] 0.984 | [2] 0.982 | [3] 0.987 | [4] 0.974 | [5] 0.971 | [6] 0.927 | [7] 0.962 | [9] 0.968 | [10] 0.961 | [11] 0.94 | [12] 0.893 | [14] 0.796 | [15] 0.99 | [17] 0.929 | [18] 0.958 | [19] 0.991 | [20] 0.971 | [21] 0.968 | [22] 0.897 | [23] 0.999 | [24] 0.957 | [25] 0.917 | [26] 0.89 | [27] 0.786
active: [8] 0.681 | [13] 0.857 | [16] 0.696 | [28] 0.901

CC/C(=N/Oc1ccc(C(F)(F)F)cn1)c1ccc(-c2ccccc2F)cc1
inactive: [1] 1.01 | [2] 1.01 | [3] 0.995 | [5] 0.981 | [6] 0.992 | [7] 1.01 | [8] 1.12 | [9] 1.02 | [10] 0.999 | [11] 0.987 | [12] 0.991 | [14] 1.03 | [15] 0.999 | [16] 1.04 | [17] 1.03 | [18] 1.01 | [19] 1 | [20] 0.996 | [21] 1 | [22] 1.05 | [23] 0.986 | [24] 1.02 | S. cerevisiae deletion strains, locus YOL006C, strain TOP1, hits give low values 1.06 | [25] 0.984 | [26] 1.01 | [27] 1.05 | [28] 1.02

COC(=O)c1ccc(C(=O)OC)nc1
inactive: [1] 1 | [2] 0.994 | [3] 0.977 | [5] 0.976 | [6] 0.999 | [7] 0.997 | [8] 0.982 | [9] 0.995 | [11] 1 | [12] 0.993 | [14] 0.973 | [15] 1 | [16] 1.01 | [17] 0.984 | [18] 0.942 | [19] 0.998 | [20] 1.02 | S. cerevisiae deletion strains, locus YNL128W, strain TEP1, hits give low values 0.987 | [21] 1 | [22] 1 | [23] 0.992 | [24] 0.998 | [25] 0.991 | [26] 0.949 | [27] 0.967 | [28] 0.989

CCOC(=O)CCc1cc(N=Cc2cc(Br)ccc2O)c(O)c(N=Cc2cc(Br)ccc2O)c1
inactive: S. cerevisiae deletion strains, locus YAR019C, strain CDC15, hits give low values 0.963 | S. cerevisiae deletion strains, locus YBL105C, strain PKC1, hits give low values 0.959 | S. cerevisiae deletion strains, locus YBR135W, strain CKS1, hits give low values 0.968 | S. cerevisiae deletion strains, locus YBR136W, strain MEC1, hits give low values 0.966 | S. cerevisiae deletion strains, locus YBR160W, strain CDC28, hits give low values 0.959 | S. cerevisiae deletion strains, locus YDL017W, strain CDC7, hits give low values 0.962 | S. cerevisiae deletion strains, locus YDL028C, strain MPS1, hits give low values 0.968 | [3] 0.967 | S. cerevisiae deletion strains, locus YDL108W, strain KIN28, hits give low values 0.959 | S. cerevisiae deletion strains, locus YDL132W, strain cdc53, hits give low values 0.961 | S. cerevisiae deletion strains, locus YDL214C, strain PRR2, hits give low values 0.834 | S. cerevisiae deletion strains, locus YDR052C, strain DBF4, hits give low values 0.953 | S. cerevisiae deletion strains, locus YDR054C, strain cdc34, hits give low values 0.951 | S. cerevisiae deletion strains, locus YDR226W, strain ADK1, hits give low values 0.979 | S. cerevisiae deletion strains, locus YDR477W, strain SNF1, hits give low values 0.805 | S. cerevisiae deletion strains, locus YER123W, strain YCK3, hits give low values 0.66 | S. cerevisiae deletion strains, locus YER133W, strain GLC7, hits give low values 0.788 | S. cerevisiae deletion strains, locus YFL009W, strain cdc4, hits give low values 0.962 | S. cerevisiae deletion strains, locus YFL029C, strain CAK1, hits give low values 0.955 | S. cerevisiae deletion strains, locus YFR003C, strain YPI1, hits give low values 0.961 | S. cerevisiae deletion strains, locus YFR019W, strain FAB1, hits give low values 0.877 | S. cerevisiae deletion strains, locus YFR028C, strain CDC14, hits give low values 0.974 | S. cerevisiae deletion strains, locus YGR040W, strain KSS1, hits give low values 0.824 | S. cerevisiae deletion strains, locus YGR052W, strain FMP48, hits give low values 0.768 | S. cerevisiae deletion strains, locus YHR079C, strain IRE1, hits give low values 0.622 | S. cerevisiae deletion strains, locus YHR082C, strain KSP1, hits give low values 0.843 | S. cerevisiae deletion strains, locus YHR205W, strain SCH9, hits give low values 0.87 | S. cerevisiae deletion strains, locus YIL147C, strain SLN1, hits give low values 0.962 | S. cerevisiae deletion strains, locus YJL095W, strain BCK1, hits give low values 0.643 | S. cerevisiae deletion strains, locus YJL128C, strain PBS2, hits give low values 0.942 | S. cerevisiae deletion strains, locus YJL157C, strain FAR1, hits give low values 0.773 | S. cerevisiae deletion strains, locus YJR016C, strain ILV3, hits give low values 0.968 | S. cerevisiae deletion strains, locus YJR066W, strain TOR1 (second series), hits give low values 0.764 | S. cerevisiae deletion strains, locus YJR066W, strain TOR1, hits give low values 0.727 | S. cerevisiae deletion strains, locus YKL048C, strain ELM1, hits give low values 0.873 | S. cerevisiae deletion strains, locus YKL067W, strain YNK1, hits give low values 0.823 | S. cerevisiae deletion strains, locus YKL101W, strain HSL1, hits give low values 0.833 | S. cerevisiae deletion strains, locus YKL193C, strain SDS22, hits give low values 0.965 | S. cerevisiae deletion strains, locus YKL203C, strain TOR2, hits give low values 0.786 | S. cerevisiae deletion strains, locus YLR133W, strain CKI1, hits give low values 0.804 | S. cerevisiae deletion strains, locus YLR403W, strain SFP1, hits give low values 0.75 | S. cerevisiae deletion strains, locus YML070W, strain DAK1, hits give low values 0.727 | S. cerevisiae deletion strains, locus YMR001C, strain CDC5, hits give low values 0.961 | S. cerevisiae deletion strains, locus YMR205C, strain PFK2 (second series), hits give low values 0.841 | S. cerevisiae deletion strains, locus YMR277W, strain FCP1, hits give low values 0.971 | S. cerevisiae deletion strains, locus YNL006W, strain LST8, hits give low values 0.976 | S. cerevisiae deletion strains, locus YNL020C, strain ARK1, hits give low values 0.79 | S. cerevisiae deletion strains, locus YNL161W, strain CBK1, hits give low values 0.959 | S. cerevisiae deletion strains, locus YNL183C, strain NPR1, hits give low values 0.754 | S. cerevisiae deletion strains, locus YNL207W, strain RIO2, hits give low values 0.957 | S. cerevisiae deletion strains, locus YNL222W, strain SSU72, hits give low values 0.975 | S. cerevisiae deletion strains, locus YNL307C, strain MCK1 (second series), hits give low values 0.76 | S. cerevisiae deletion strains, locus YOL078W, strain AVO1, hits give low values 0.965 | S. cerevisiae deletion strains, locus YOL136C, strain PFK27, hits give low values 0.679 | S. cerevisiae deletion strains, locus YOR061W, strain CKA2, hits give low values 0.809 | S. cerevisiae deletion strains, locus YOR119C, strain RIO1, hits give low values 0.84 | S. cerevisiae deletion strains, locus YOR231W, strain MKK1, hits give low values 0.657 | S. cerevisiae deletion strains, locus YOR329C, strain SCD5, hits give low values 0.961 | S. cerevisiae deletion strains, locus YPL031C, strain PHO85, hits give low values 0.8 | S. cerevisiae deletion strains, locus YPL153C, strain RAD53, hits give low values 0.784 | S. cerevisiae deletion strains, locus YPL204W, strain HRR25, hits give low values 0.754 | S. cerevisiae deletion strains, locus YPL209C, strain IPL1, hits give low values 0.964 | S. cerevisiae deletion strains, locus YPR025C, strain CCL1, hits give low values 0.954 | S. cerevisiae deletion strains, locus YPR106W, strain ISR1, hits give low values 0.98 | S. cerevisiae deletion strains, locus YPR111W, strain DBF20, hits give low values 0.958 | S. cerevisiae deletion strains, strain NNK1, hits give low values 0.964 | S. cerevisiae deletion strains, strain TSCII, hits give low values 0.96
active: S. cerevisiae deletion strains, locus YGR092W, strain DBF2, hits give low values 0.371 | [8] 0.562 | S. cerevisiae deletion strains, locus YLR113W, strain HOG1, hits give low values 0.65 | S. cerevisiae deletion strains, locus YPL256C, strain CLN2, hits give low values 0.579

CCOC(=O)CCc1cc(N=Cc2cc(Cl)cc(Cl)c2O)c(O)c(N=Cc2cc(Cl)cc(Cl)c2O)c1
active: [1] 0.257 | [2] 0.225 | [3] 0.48 | [5] 0.328 | [6] 0.254 | [7] 0.14 | [8] 0.126 | [9] 0.0846 | [10] 0.204 | [11] 0.403 | [12] 0.245 | [13] 0.537 | [14] 0.164 | [15] 0.598 | [16] 0.14 | [17] 0.156 | [18] 0.243 | [19] 0.278 | [20] 0.354 | [21] 0.454 | [22] 0.411 | [23] 0.935 | [24] 0.63 | [25] 0.212 | [26] 0.476 | [27] 0.558 | [28] 0.555

CN(C)c1ccc(/C=N\NC(=O)CCc2ccc(O)cc2)c(Cl)c1
inactive: [1] 1.01 | [2] 0.998 | [3] 1.05 | [4] 1.01 | [5] 1.01 | [6] 0.974 | [7] 1.02 | [8] 0.992 | [9] 0.995 | [11] 1.01 | [12] 1.01 | [13] 1.01 | [14] 0.951 | [15] 1.01 | [16] 0.999 | [17] 0.946 | [18] 0.974 | [19] 1.01 | [20] 1.02 | S. cerevisiae deletion strains, locus YMR307W, strain GAS1, hits give low values 0.97 | [21] 1 | [22] 0.999 | [23] 1.01 | [24] 1.01 | [25] 0.985 | [26] 0.967 | [27] 1.01
